# According to PubChem BioAssay AID485313 (National Center for Advancing Translational Sciences (NCATS), 2010):
# Out of some 320,000 compounds screened, about 7,600 (2.4%) were called active. Not shown: some 3% with an inconclusive outcome. The sample as a whole holds a higher share of actives than the screen did. Unmarked numbers belong to inactive results. The call rests on the fitted dose curve; in most records, active means well fitted activation curve with a large enough effect; inconclusive means small, poorly fitted or top-dose-only effect; inactive means no such curve, though single readings can be large or run the other way.
# Assay: qHTS Assay for NPC1 Promoter Activators; further: nearly all actives have a fitted effect of over 60% in size;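 on activation: reporter is driven by a mutant NPC1 promoter; % of control where 0% means no effect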
# Conditions: Huh7 NPC1 promoter luciferase reporter, 24 h; series mostly up to 9.22 µM; activation: at the top concentration
# Outline: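 Stable NPC1-promoter luciferase Huh7 line; cpd (DMSO) 24 h, 37 °C, 5% CO2; Amplite luciferase reagent 10 min RT; luminescence readout. qHTS format.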
# Potency means the concentration at half of the fitted maximal effect.
Compound,activation,Potency
COc1ccc(Cl)cc1NC(=O)CN(C)C(=O)c1cc(-c2cccs2)nn1-c1ccccc1,0.628%,
Cn1c(=O)c(C(=O)Nc2ncccn2)c(O)c2ccccc21,,2.82 µM (active)
COc1ccccc1N1CCN(CC(=O)Nc2ccnn2C2CCCC2)CC1,-1.78%,
COc1cccc(N2CCN(CC(=O)Nc3ccnn3C3CCCC3)CC2)c1,-3.51%,
COc1ccc(N(CCC(=O)NCCc2ccccc2)S(=O)(=O)c2ccc(C)cc2C)cc1,22.4%,
CCN(CC(=O)Nc1ccccc1OC)C(=O)CC1CC2CCC1C2 (centres undefined),-5.43%,
COc1ccc(-c2nc(SCC(=O)N3CCCC3)n[nH]2)cc1,-1.33%,
O=C(NNC(=O)C1CCC1)c1ccccc1,-3%,
CCS(=O)(=O)Nc1cccc(-c2cc(-c3ccccc3)c3cc(C)ccc3n2)c1,0.901%,
O=C(CCNC(=O)c1ccccc1Cl)NCc1ccco1,-2.81%,
O=c1ccc(S(=O)(=O)N2CCCC2)cn1Cc1nc(-c2ccccc2)no1,-1.51%,
CN(Cc1ccccc1)S(=O)(=O)c1nnc(NC(=O)c2ccccc2F)s1,1.08%,
COc1ccc([C@H]2CC(=O)C=C(c3ccc(CO)cc3)C2)cc1,0.356%,
Cc1ccc(C(=O)NCC(c2cccs2)N(C)C)cc1S(=O)(=O)N1CCOCC1 (centres undefined),3.21%,
Cc1ccc(NC(=O)CCCNC(=O)c2ccc(Cl)cc2)cc1S(=O)(=O)N1CCOCC1,0.719%,
Cc1nc2ccccc2cc1C(=O)N/N=C/c1ccc([N+](=O)[O-])cc1,-3.83%,
CC(C)n1ncc2c(C(=O)Nc3ccc(CC#N)cc3)cc(C3CC3)nc21,2.63%,
Cc1ccc(OCc2nc3ccccc3n2C)cc1,,3.55 µM (active)
CNS(=O)(=O)c1cccc(C(=O)OCC(=O)N2c3ccccc3NC(=O)C2(C)C)c1,-0.887%,
CN1C(=O)c2ccc(NC(=O)C3CCCCC3)cc2C1=O,6.75%,
C/C(=N\Nc1ccc(S(N)(=O)=O)cc1[N+](=O)[O-])c1cccs1,1.42%,
COC(=O)c1c(NC(C)=O)sc(C(=O)Nc2ccccc2OC)c1C,-0.966%,
CCC1(C)CC(=O)NC1=O (centres undefined),0.774% [at 46.1 µM],
COC(=O)CSc1nc2ccccc2c(=O)n1Cc1ccccc1,3.25%,
COc1cccc(C(=O)Nc2ccc(N3CCN(C(=O)c4ccco4)CC3)cc2)c1,-33.8%,

Compound,activation,Potency
CC(C)[C@@H](C(=O)O)N(Cc1cccc(CN([C@H](C(=O)O)C(C)C)S(C)(=O)=O)c1)S(C)(=O)=O,0.257%,
O=C(NC1CCCC1)c1cc(-c2ccccc2)on1,,1.26 µM (active)
Cn1c(NC(=O)c2ccc3c(c2)OCO3)cc(=O)n(C)c1=O,-3.07%,
CC1(C)CC(=O)C=C(c2ccc3ncccc3c2)C1,-0.503%,
CCCN(C(=O)c1nc2nccc(C)n2n1)c1c(N)n(Cc2ccccc2)c(=O)[nH]c1=O,-1.99%,
Cc1ccccc1-n1c(C)cc(/C=C2\NC(=O)NC2=O)c1C,,3.55 µM (active)
O=C(Nc1ccon1)c1nc[nH]c1C(=O)NCc1ccccc1,0.0628%,
CN(CCC1CCOCC1)Cc1cn[nH]c1-c1ccc(-c2ccccc2)cc1,0.243%,
Cc1ccc(OC(=O)c2c(C)nn(-c3ccccc3)c2C)cc1,,2.82 µM (active)
Brc1ccc(-c2noc(-c3ccccc3)n2)o1,,2.24 µM (active)
CCC(=O)Nc1ccc2nn(-c3ccc(F)cc3)nc2c1,,0.355 µM (active)
COc1ccc(C(=O)N2CCN(c3ncccn3)CC2)cc1S(=O)(=O)N1CCOCC1,-2.21% [at 1.84 µM],
Cc1cc(C)cc(NC(=O)c2cccc(NC(=O)C3C4CC5OC(=O)C3C5C4)c2)c1 (centres undefined),0.703%,
Cc1cc(C)cc(NS(=O)(=O)c2ccc(F)cc2)c1,1.42%,
COc1cccc(/C=C/C(=O)Nc2ccc3c(c2)OCCO3)c1,,2.51 µM (active)
CCN1CCN(C(=O)N[C@@H](C(=O)N[C@@H]2C(=O)N3C(C(=O)O)=C(CSc4nnnn4C)CS[C@H]23)c2ccc(O)cc2)C(=O)C1=O,-2.2%,
CC(C)c1nc2cc(C(=O)NC(C)c3cnn(C)c3)ccc2o1 (centres undefined),-0.273%,
COc1cccc(C2=CC(=O)C[C@H](c3ccc(F)cc3)C2)c1OC,-8.4%,
O=C(Nc1nnc(C2CC2)s1)c1ccccn1,,1.12 µM (active)
CCn1nc(C(=O)Nc2ccc(N3CCOCC3)cc2)c2ccccc2c1=O,5.27%,
O=C(N/N=C/c1cccc([N+](=O)[O-])c1)C1CC(=O)N(c2ccc(Br)cc2)C1 (centres undefined),-0.286%,
Cc1ccc(S(=O)(=O)N(NC2=NS(=O)(=O)c3ccccc32)C(=O)c2ccccc2)cc1,-4.49%,
CCOC(=O)c1c(CNCc2ccccc2F)c2sc(C)cc2n1C,-3.34%,
O=C(c1cn(-c2ccccc2)nc1-c1cccnc1)N1CCN(S(=O)(=O)c2ccccc2F)CC1,-2.08%,
CCCCc1ccc(NS(=O)(=O)c2cccc(C(=O)N3CCCN(C)CC3)c2)cc1,-2.91%,

Compound,activation,Potency
COc1cc(/C=N/O)ccc1OCc1ccc([N+](=O)[O-])cc1,,2.51 µM (active)
CCc1cccc(NC(=O)COC(=O)c2cc(=O)c3ccccc3o2)c1,-1.37%,
CC(=O)c1ccc(OCCCC(=O)Nc2ccc(C)c(S(=O)(=O)N3CCOCC3)c2)cc1,-8.15%,
Cc1ccc(C(=O)OCC(=O)Nc2ccc(Cl)cn2)cc1S(=O)(=O)N1CCOCC1,-2.74%,
O=C(CCNC(=O)c1ccc([N+](=O)[O-])cc1)NC1CCCCC1,-0.237%,
CCOC(=O)N1CCN(C(=O)COC(=O)c2cccc(S(C)(=O)=O)c2)CC1,-11.6%,
C=CCN1CCN(C(=O)CCCc2ccccc2)CC1,,0.316 µM (active)
CCCc1nc2ccccc2c(=O)n1/N=C/c1ccc(O)c(O)c1,-8.72%,
O=C(CSCc1ccc(Cl)cc1)N1CCN(Cc2ccc3c(c2)OCO3)CC1,0.607%,
CN(CC(=O)NCC(c1ccccc1)N1CCCC1)S(=O)(=O)c1ccc(Cl)cc1 (centres undefined),0.0445%,
CCOC(=O)c1cn(CC(=O)Nc2ccc(C(C)C)cc2)nn1,1.15%,
O=C(CSc1nc2ccccc2c(=O)n1-c1ccc(F)cc1)NC1CC1,-9.18%,
Cc1ccc(F)cc1NC(=O)CSCc1c(C)noc1C,-4.22%,
O=C(NCc1ccccc1CN1CCCC1)c1cccc(S(=O)(=O)Nc2ccc(F)cc2)c1,-2.83%,
CC1CCCCC1NC(=O)NC(=O)COC(=O)C1=NN(c2ccccc2)C(=O)CC1 (centres undefined),-3.42%,
O=C(Nc1ccc(Br)cn1)c1ccc([N+](=O)[O-])cc1Cl,,2 µM (active)
COc1ccc2nc(NC(=O)c3ccc(Br)s3)sc2c1,,3.98 µM (active)
O=C(CC1C(=O)NCCN1CC(c1ccccc1)c1ccccc1)NCC1CCOCC1 (centres undefined),-1.68%,
c1ccc2cc(CCCc3cc4ccccc4cn3)ncc2c1,-0.127%,
O=C1C=C(c2cccc(Cl)c2)C[C@@H](c2ccc(F)cc2)C1,-2.9%,
COc1cc(/C=N/NC(=O)c2ccc(N3CCCC3=O)cc2)ccc1O,,2.51 µM (active)
CN(CC(=O)Nc1ccc(F)cc1)CC(=O)N1CCCCC1,-1.98%,
CCN(CC(=O)Nc1ccccc1C(F)(F)F)C(=O)C1CCN(C(=O)Nc2ccccc2)CC1,1.23%,
CCOc1cccc(/C=C/c2ccc3ccccc3n2)c1OC(C)=O,,0.631 µM (active)
O=C(CSc1ccccc1)Nc1cccc(S(=O)(=O)N2CCCCC2)c1,0.92%,

Compound,activation,Potency
Cc1ccc(/C=C/C(=O)OCC(=O)Nc2cccnc2Cl)cc1,-3.1%,
CC(=O)c1sc(NC(=O)CCN2C(=O)C3CC=CCC3C2=O)nc1-c1ccccc1 (centres undefined),1.1%,
COc1ccc(N2C(=O)/C(=C\c3ccco3)N=C2SCC(N)=O)cc1Cl,-3.08%,
Nc1ccc2nn(-c3ccc(Cl)cc3)nc2c1,,0.447 µM (active)
CC(C)(C)OC(=O)NCCCCCNC(=O)c1[nH]cnc1C(=O)Nc1nccs1,9.24%,
O=C(Nc1cccc2cccnc12)c1cccc(Cl)c1,18.6%,
Cc1c(C(C)CCCO)oc(=O)c2c1Oc1c(C)c(C(C)C[C@@H](C)O)oc(=O)c1C2 (some centres undefined),1.57%,
Cc1nn(Cc2ccccc2)c(C)c1C(=O)NCCCN1CCCC1=O,-7.25%,
O=C(NCCCc1ccccc1)c1cc(COc2c(F)cccc2F)on1,24.8%,
CCOc1ccc(S(=O)(=O)N2CCCCC2)cc1NC(=O)CN1CCCC1c1cccs1 (centres undefined),-18.7%,
Cc1ccc(NC(=O)O/N=C/c2cccc([N+](=O)[O-])c2)cc1,1.04%,
CC(=O)Nc1ccc(NC(=O)CSc2nnnn2C2CCCCC2)cc1,-0.375%,
O=C(Nc1ccccc1)c1cc2ccccc2[nH]1,,3.98 µM (active)
O=C(Nc1cccc(Cl)c1)Nc1nnc(-c2ccccc2)o1,-0.287%,
CCOc1ncccc1C(=O)Nc1ccc(S(=O)(=O)Nc2nc(C)cc(C)n2)cc1,-0.0876%,
Cc1cccc(C(=O)c2cccc(C)c2)c1,-0.639%,
Cc1ccc(N/N=C2\COC(C)(C)CC2=O)cc1,,2.82 µM (active)
CN(Cc1ccccc1)C(=O)CSc1nc2ccccc2[nH]1,7.29%,
CCOC(=O)c1ccc(N/C(=N/S(=O)(=O)c2ccccc2)c2ccccc2)cc1,-1.97%,
CCOC(=O)c1c(C)[nH]c(C2=NNC(=NC(C)COC)SC2)c1C (centres undefined),,1.58 µM (active)
O=C(c1ccc(Br)o1)N(c1ccccn1)C1CCCCC1,0.227%,
Cc1c(O)c(C)c2c(c1O)C(=O)C[C@@H](c1ccccc1)O2,1.52%,
NS(=O)(=O)c1ccc(CCNC(=O)COC(=O)COc2cccc(C(F)(F)F)c2)cc1,-6.93%,
CN(C(=O)CN1C(=O)/C(=C/c2ccc(Cl)cc2)SC1=S)C1CCS(=O)(=O)C1 (centres undefined),-6.81%,
O=C(Nc1cccc(S(=O)(=O)Nc2ccc(Cl)cc2)c1)c1ccc2c(c1)OCCO2,-14.5%,

Compound,activation,Potency
CCOc1ccc(NS(=O)(=O)c2ccc(Cl)c(C(=O)N(C)Cc3cccnc3)c2)cc1,-3.44%,
O=S(=O)(c1ccc(Br)cc1)n1ccc2ccccc21,0.578%,
CCOC(=O)C1CCCN(S(=O)(=O)c2ccc3c(c2)C(C)(C)C(=O)N3C)C1 (centres undefined),-2.74%,
O=S(=O)(NCCCN1CCOCC1)c1ccc(F)c(Cl)c1,-5.25%,
Cc1ccc(S(=O)(=O)NCC(=O)Nc2ccc3c(c2)OCCO3)cc1,-5.21%,
Cc1ccc(C(=O)c2c(NC(=O)c3ccccc3)sc(C)c2C)cc1,0.539%,
CCCCCCOC(=O)NCC(O)c1ccccc1 (centres undefined),,3.98 µM (active)
CC(NC(=O)COC(=O)c1ccc2c(c1)OCO2)c1ccccc1 (centres undefined),-0.608%,
CCCCc1ccc(NC(=S)NCCCN2CCOCC2)cc1,-3.36%,
CCOc1ccc(N2C(=O)CSC2=NC#N)cc1,-0.127%,
Cc1csc2nc(COC(=O)c3cccc(N(C)C)c3)cc(=O)n12,,1.41 µM (active)
COc1ccc(/C=N/Nc2nc3ccccc3c(=O)[nH]2)cc1,,3.16 µM (active)
COc1ccc(C(CC(=O)c2ccccc2)S(=O)(=O)c2ccccc2)cc1 (centres undefined),,3.55 µM (active)
CC(C)(C)NC(=O)CSC(=Nc1ccccc1F)NC#N,,3.98 µM (active)
Cc1ccc(-c2noc(CSc3nnc(-c4ccncc4)n3-c3ccc(F)cc3)n2)cc1,4.27%,
COC(=O)[C@]1(C)CCC[C@@]2(C)C3CC[C@]4(OC(C)=O)C[C@@]3(CCC21)CC4=NO (some centres undefined),4.54%,
Cc1ccc(NC(=O)C2(N3CCC3=O)CCCCC2)cc1,-6.24%,
CC(=O)c1ccc(NC(=O)CSC(=S)N2CCCC2)cc1,10.1%,
CCN(CC)S(=O)(=O)c1ccc(N2CCOCC2)c(NC(=O)C(C)Oc2ccc(F)cc2)c1 (centres undefined),-6.62%,
CCN(C(=O)CSc1nc(N)cc(=O)[nH]1)C1CCS(=O)(=O)C1 (centres undefined),0.992%,
Cc1ccc(S(=O)(=O)NCCNC(C)c2ccc(Br)cc2)cc1 (centres undefined),-5.06%,
CNS(=O)(=O)c1ccc(NC(=O)Nc2ccc3c(c2)OCO3)cc1,,2.51 µM (active)
COc1cc(C(C)=O)ccc1OC(C)C(=O)Nc1ccc(S(=O)(=O)N2CCCC2)cc1 (centres undefined),0.351%,
CN(CC(=O)Nc1ccc(Cl)cc1)CC(=O)Nc1cccc2ccccc12,-4.37%,
